Screening results (PubChem BioAssay)
TDP1 cell noCPT: qHTS for Inhibitors of human tyrosyl-DNA phosphodiesterase 1 (TDP1): qHTS in cells in absence of CPT; Potency, µM (series often up to 46.2 µM), for inactives: top-dose activity change, negative = growth inhibition, most hits filed as inhibitors; AID 686978, 2013; 420,000 tested, 15% active; DT40 Tdp1-/- hTDP1 cells, no CPT, ATP luminescence, 48 h; further: on the % scale 0 is the no-effect control and ±100 the full control effect; nearly all actives have a fitted effect of over 55% in size
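No-CPT arm: Tdp1-/-;hTDP1 DT40 cells (400/well) plus compounds, incubated ≥48 hr at 37 °C. Readout CellTiter-Glo luminescence.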
ClpP mod: qHTS Assay for Activators of ClpP; ATP-dependent Clp protease proteolytic subunit (Bacillus subtilis (strain 168)), P80244; Potency, µM (series often up to 57.5 µM), inactives show at the top dose activity change, negative = active; 340,000 tested, 1.9% active; purified B. subtilis ClpP, FRET peptide cleavage, 20 min; AID 651965, 2013; active means well fitted falling curve with a large enough effect; inconclusive means small, poorly fitted or top-dose-only effect; inactive means no such curve, though single readings can be large or run the other way; further: the source files actives as falling curves though it sought activators and does not explain the sign; nearly all actives have a fitted effect of over 65% in size
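ClpP 10 microg/mL final, pH 8 Tris/KCl buffer with BSA, glycerol, Tween-20; compound pinned in; FRET-FV substrate; RT 20 min; Ex320/Em430; ΔFRET vs ADEP 5.8 microM, DMSO, no enzyme.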
DT40 TDP1 CPT: DT40-hTDP1 cell growth loss with CPT. 420,000 tested, 12% active. chicken DT40 Tdp1-/-;hTDP1 cells + 20 nM CPT, ATP luminescence, 48 h. Potency, µM (top dose mostly 46.2 µM), for the others: at the top dose activity change, negative = growth inhibition, most hits filed as inhibitors. AID 686979; further: on the % scale 0 is the no-effect control and ±100 the full control effect; nearly all actives have a fitted effect of over 55% in size
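Cell growth measured by CellTiter-Glo luminescence after a minimum 48 h, 37 C compound exposure with 20 nM CPT in Tdp1-knockout DT40 cells stably expressing hTDP1, seeded 400/well; qHTS titration format.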
TDP1 inh: TDP1 (human) enzyme inhibition; 350,000 tested, 0.28% active; recombinant TDP1, AlphaScreen DNA substrate cleavage; Potency, µM (highest dose often 130 µM), without a hit: at the top dose activity change, negative = inhibition, actives largely listed as inhibitors; further: on the % scale 0 is the no-effect control and ±100 the full control effect; nearly all actives have a fitted effect of over 40% in size
Target sequence (Q9NUW8 whole entry, looked up): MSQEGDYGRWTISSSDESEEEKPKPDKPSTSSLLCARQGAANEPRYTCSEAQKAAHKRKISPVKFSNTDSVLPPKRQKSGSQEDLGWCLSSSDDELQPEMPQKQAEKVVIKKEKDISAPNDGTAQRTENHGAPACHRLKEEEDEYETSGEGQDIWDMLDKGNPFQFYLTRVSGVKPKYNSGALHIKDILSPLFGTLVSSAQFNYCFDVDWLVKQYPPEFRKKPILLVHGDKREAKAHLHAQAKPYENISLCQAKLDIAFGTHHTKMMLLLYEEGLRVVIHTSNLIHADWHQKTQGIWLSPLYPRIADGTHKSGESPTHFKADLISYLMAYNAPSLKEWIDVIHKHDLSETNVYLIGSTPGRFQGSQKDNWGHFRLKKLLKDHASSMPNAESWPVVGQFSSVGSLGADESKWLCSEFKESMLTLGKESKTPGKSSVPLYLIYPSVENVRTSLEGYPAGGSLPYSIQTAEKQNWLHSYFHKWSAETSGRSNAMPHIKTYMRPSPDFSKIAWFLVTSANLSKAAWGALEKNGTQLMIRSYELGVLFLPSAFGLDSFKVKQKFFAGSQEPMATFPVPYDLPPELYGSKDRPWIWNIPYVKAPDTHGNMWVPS
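AlphaScreen read-out: signal falls as enzyme removes the 3' tyrosine-FITC from a 5'-biotinylated DNA oligo (15 nM, 5 min, RT). Enzyme was E. coli-made recombinant Tdp1 at 1 nM, exposed to compound for 15 min beforehand; beads 10 ug/ml, 10 min.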
* hit, by the source's call; ? = inconclusive; . = no result given; [ ] = dose if it differs, or a comment. In the library only some 17% were active in any assay of this set; here they are far more common. Unless noted, the call rests on the fitted dose curve; in most records, active means well fitted curve in the direction sought with a large enough effect; inconclusive means small, poorly fitted or top-dose-only effect, or another doubt; inactive means no such curve, though single readings can be large; an effect the other way counts as inactive or inconclusive. Potency means the concentration at half of the fitted maximal effect.

SMILES	TDP1 cell noCPT	ClpP mod	DT40 TDP1 CPT	TDP1 inh
Cc1ccc(Sc2c([N+](=O)[O-])ncn2C)cc1	?	-3%	21µM*	2%
COc1cc(O)c(CCC(=O)c2ccc(OC)c(OC)c2)c(OC)c1	?	-1%	21µM*	4%
CN(C)c1ccc(/C=C2\Oc3ccc(C#Cc4cccc(N)c4)cc3C2=O)cc1	-46%	-6%	?	0%
CCN(CC)S(=O)(=O)c1ccc(C)c(C)c1	-12%	-2%	-1%	6%
CCc1cnc(Nc2nc(C(N)Cc3ccc(F)cc3)cs2)nc1 (centres undefined)	18µM*	2%	12µM*	.
NC(N)=Nc1nc2cc([N+](=O)[O-])ccc2o1	10µM*	2%	10µM*	5%
O=S(=O)(c1ccccc1)N1CCN=C1SCc1c(F)cccc1Cl	?	2%	13µM*	-2%[56.1 µM]
Cc1ccc(/C=C/C(=O)N2CCCN(C(=O)/C=C/c3ccc(C)cc3)CC2)cc1	15µM*	1%	?	2%
CCOc1cc(/C=C2\C(=O)ON=C2C)ccc1OCc1ccccc1	15µM*	?	?	3%
CC1=C(C(=O)NC2CCCc3c2cnn3-c2ccc(F)cc2F)OCCO1 (centres undefined)	4.1µM*	-4%	21µM*	2%
O=C(Nc1cc(C(F)(F)F)ccc1-n1cncn1)c1ccc(Br)cc1	-19%	-5%	0%	2%
CC(C)(C)C(c1nc2ccccc2[nH]1)n1c(-c2ccsc2)nc2ccccc21 (centres undefined)	?	-15%	?	.
CCC1(c2ccc(Cl)cc2)NC(=O)N(CC(=O)NC2CCCCCC2)C1=O (centres undefined)	23µM*	-1%	?	-5%
O=C1CSC(c2ccccc2)N1c1nnc(C23CC4CC(CC(C4)C2)C3)s1 (centres undefined)	.	.	.	3%
CCOc1ccccc1NC(=O)C(=O)NCC(c1cccnc1)N1CCN(c2ccccc2)CC1 (centres undefined)	?	1%	?	4%
COc1ccc(NC(=O)c2ccc3[nH]c(C)cc(=O)c3c2)cc1	-17%	-12%	1%	6%
Nc1c(NCCN2CCOCC2)c2ccccc2oc1=O	9.2µM*	-3%	5.2µM*	4%
Cc1cc(-c2csc(NC(=O)c3cc4ccccc4o3)n2)c(C)n1C	?	-3%	?	5%
COc1cc(CN2CCCCCC2)cc(OC)c1OC	9%	0%	12%	.
CC(C)C(=O)Nc1ncc(C(F)(F)F)cc1Cl	-4%	-1%	-9%	7%
Cn1ncc2c(Nc3cccc([N+](=O)[O-])c3)ncnc21	?	-2%	-19%	0%
COc1ccc2nc(N/C(N)=N/C(=S)Nc3cccc(C)c3)nc(C)c2c1	26µM*	?	?	5%
COc1cccc(Nc2cc(C)nc3ccccc23)c1	21µM*	0%	?	5%
Cc1ccc(Nc2cc(C)nc(-n3nc(C)cc3C)n2)cc1	3.7µM*	-4%	3.3µM*	8%
Cc1ccc(C)c(C(=O)Cn2ncc(Cl)c(Cl)c2=O)c1	3.3µM*	-2%	5.8µM*	7%
SMILES	TDP1 cell noCPT	ClpP mod	DT40 TDP1 CPT	TDP1 inh
CN1\C(=C/C=C/C=C/C=[N+](C)C)C(C)(C)c2ccccc21	2.3µM*	4%	2.6µM*	10%
COCCNc1nc(NCc2cccc(OC)c2)c2sc(-c3ccccc3)cc2n1	13µM*	?	18µM*	.
COC(=O)c1ccccc1-c1ccc(/C=N/Nc2nc(N3CCCC3)nc(N3CCCC3)n2)o1	23µM*	0%	?	-4%
CS(=O)(=O)c1ccc(C(=O)Nc2ccc(N3CCOCC3)cc2)c(Cl)c1	?	.	4%	-6%
Cn1c(C(=O)N2CCN(c3ccccn3)CC2)cc2ccccc21	?	-7%	?	4%
COc1cccc(CNC(=O)c2ccc3nc(-c4ccc(F)cc4)c(-c4ccc(F)cc4)nc3c2)c1	13µM*	4%	21µM*	8%
CCOc1ccccc1N1CC(C(=O)NNC(=O)c2cc(OC)c(OC)c(OC)c2)CC1=O (centres undefined)	3.7µM*	2%	7%	-3%
CCOC(=O)c1c(NC(=O)Nc2ccc(Cl)cc2)sc(C)c1C	13µM*	?	?	3%
Cc1ccc(-n2c(SCC(=O)N/N=C/c3c(C)nn(-c4ccccc4)c3C)nc3ccccc3c2=O)cc1	?	-1%	21µM*	0%
COc1cc(/C=N/NC(=O)c2cccc3ccccc23)cc(OC)c1O	?	-4%	4.6µM*	3%[56.1 µM]
CCc1cccc(C)c1NC(=O)c1cc(S(=O)(=O)N(Cc2ccc(C(=O)OC)cc2)Cc2ccc(OC)c(OC)c2)ccc1F	?	0%	?	10%
NS(=O)(=O)c1ccc(NC(=O)CNC(=O)c2ccc3c(c2)OCO3)cc1	-16%	.	16%	0%
CN(/N=C/c1cc(Cl)cc(Cl)c1O)c1c(Cl)cccc1[N+](=O)[O-]	-16%	.	-17%	0%
C=CCN1C(c2cccc(C(F)(F)F)c2)=CS/C1=C(/C#N)c1nnc(N2CCOCC2)n1-c1ccccc1	12µM*	1%	12µM*	5%
C=C(CCC(=O)c1ccccc1)C(=O)c1ccccc1	2.1µM*	-5%	6.5µM*	0%
COc1ccc2[nH]cc(CCNC(C)=O)c2c1	3%	?	-6%	12%[56.1 µM]
COC(=O)c1cc(NC(=O)c2ccc3c(c2)NC(=O)c2ccccc2S3)cc(C(=O)OC)c1	6.5µM*	-6%	4.6µM*	.
Cc1ccc(C)c(C(=O)CSc2nnc(C)s2)c1	?	-2%	7%	6%
COc1ccc(/C=N\NC(=O)c2ccc(F)cc2)cc1COc1ccccc1C(N)=O	?	-6%	-24%	7%
COc1cccc(NC(=O)Cn2cc(S(=O)(=O)N3CCCC3)c(S(=O)(=O)N3CCCC3)c2)c1	-18%	2%	-5%	-6%
Cc1nn(C)c(Sc2ccccn2)c1[N+](=O)[O-]	-9%	.	6%	1%
COc1ccc2c(c1)c1c(c(=O)n(-c3cc(Cl)ccc3C)c(=O)n1CC(=O)N1CCCC1)n2C	?	4%	?	3%
O=C(N/N=C/c1cccc2ccccc12)c1cccnc1	6%	-3%	-1%	.
